Test results from PubChem BioAssay.
Activity calls are given as the source filed them.

Assays:
[1] = tested on: Plasmodium falciparum Sir2 (PF13_0152, Sir2A); assay: Plasmodium falciparum Sir2A binding compounds – biochemical, small-molecule microarray, 635 nm fluorescence, primary screen (AID 1098); conditions: fluorescence 635 nm, higher = more signal;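 note: score merges spot fluorescence intensity with its signal-to-noise ratio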
[2] = probe aDKK1 binding to arrayed compounds – biochemical, biotinylated probe, 635/667 nm fluorescence, primary screen (AID 1099); conditions: small-molecule microarray, higher = more signal;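 note: score merges 667nm spot fluorescence with signal to noise across triplicate slides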
[3] = probe aCHRDL2 binding to arrayed compounds – biochemical, biotinylated probe, 635/667 nm fluorescence, primary screen (AID 1100); conditions: small-molecule microarray, higher = more signal
[4] = change in splice reporter luminescence, either direction, cell-based, HEK293, spliceosome inhibition project, primary screen (AID 1101); conditions: HEK293 splicing luciferase reporter, 24 h, higher = more signal, called active from +8 up or from −8 down;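 note: HEK293 cells carrying a splicing-competent luciferase reporter gene; test concentration not given here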
[5] = target: Fibroblast growth factor 10 (Homo sapiens) (UniProt O15520); assay: compounds binding fibroblast growth factor 10 – biochemical, small-molecule microarray, 635 nm fluorescence, primary screen (AID 1102); conditions: FGF10 binding, fluorescence 635 nm, higher = more signal
Chain of Fibroblast growth factor 10 (Homo sapiens) (O15520 whole entry, looked up): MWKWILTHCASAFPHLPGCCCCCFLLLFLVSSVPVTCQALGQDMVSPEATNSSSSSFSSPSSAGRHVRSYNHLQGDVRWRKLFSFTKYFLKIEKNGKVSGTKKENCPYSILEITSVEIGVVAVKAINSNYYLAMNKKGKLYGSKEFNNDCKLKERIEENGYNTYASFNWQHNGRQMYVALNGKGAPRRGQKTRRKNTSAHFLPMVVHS

[6] = tested on: glycogen synthase kinase-3 (GSK3A per assay name; protocol says GSK3B); assay: compounds binding glycogen synthase kinase-3 – biochemical, small-molecule microarray, 635 nm fluorescence, GSK3A, primary screen (AID 1103); conditions: fluorescence 635 nm, higher = more signal; note: the record names both GSK3A and GSK3B
[7] = target: Epidermal growth factor receptor (Homo sapiens) (UniProt P00533); assay: compounds binding epidermal growth factor receptor – biochemical, small-molecule microarray, 635 nm fluorescence, primary screen (AID 1104); conditions: EGFR binding, higher = more signal;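 note: score merges 667 nm emission intensity with spot signal to noise over triplicate slides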
Chain of Epidermal growth factor receptor (Homo sapiens) (P00533 whole entry, looked up): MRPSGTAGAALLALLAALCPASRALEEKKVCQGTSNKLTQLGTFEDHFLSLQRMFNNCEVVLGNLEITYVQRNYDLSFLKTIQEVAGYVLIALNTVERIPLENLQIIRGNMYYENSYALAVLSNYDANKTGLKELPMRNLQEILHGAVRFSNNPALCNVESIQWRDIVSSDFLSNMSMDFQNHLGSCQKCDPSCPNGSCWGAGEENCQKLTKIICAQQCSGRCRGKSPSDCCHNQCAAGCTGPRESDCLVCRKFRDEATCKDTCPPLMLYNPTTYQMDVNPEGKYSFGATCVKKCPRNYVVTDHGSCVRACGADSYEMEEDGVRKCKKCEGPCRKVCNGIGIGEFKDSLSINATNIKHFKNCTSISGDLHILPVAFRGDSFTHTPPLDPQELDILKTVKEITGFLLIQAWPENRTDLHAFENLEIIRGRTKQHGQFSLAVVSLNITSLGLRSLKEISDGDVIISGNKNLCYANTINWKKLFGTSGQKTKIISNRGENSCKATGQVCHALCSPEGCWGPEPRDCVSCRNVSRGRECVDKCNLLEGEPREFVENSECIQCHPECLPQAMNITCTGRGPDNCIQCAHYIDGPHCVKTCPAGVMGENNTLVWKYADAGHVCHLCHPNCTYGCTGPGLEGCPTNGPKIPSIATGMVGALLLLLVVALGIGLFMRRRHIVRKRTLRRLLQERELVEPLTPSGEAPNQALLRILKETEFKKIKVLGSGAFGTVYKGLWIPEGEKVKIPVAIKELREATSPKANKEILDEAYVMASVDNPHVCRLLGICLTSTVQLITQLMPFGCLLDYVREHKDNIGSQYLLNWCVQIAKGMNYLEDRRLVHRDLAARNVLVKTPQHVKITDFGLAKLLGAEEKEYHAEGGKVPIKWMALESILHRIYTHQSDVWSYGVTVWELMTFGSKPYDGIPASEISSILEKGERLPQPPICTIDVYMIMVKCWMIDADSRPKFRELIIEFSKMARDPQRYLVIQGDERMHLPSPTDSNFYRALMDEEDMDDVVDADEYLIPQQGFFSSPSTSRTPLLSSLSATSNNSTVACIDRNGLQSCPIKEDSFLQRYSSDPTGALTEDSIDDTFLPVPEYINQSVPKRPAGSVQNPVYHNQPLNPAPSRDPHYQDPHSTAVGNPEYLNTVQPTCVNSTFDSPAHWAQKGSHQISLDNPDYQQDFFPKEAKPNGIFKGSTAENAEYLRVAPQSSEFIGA

[8] = target: Follistatin-related protein 3 (Homo sapiens) (UniProt O95633); assay: compounds binding follistatin-related protein 3 – biochemical, small-molecule microarray, 635 nm fluorescence, primary screen (AID 1105); conditions: FSTL3 binding, higher = more signal;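 note: score merges emission near 667 nm and signal to noise per printed spot across three slides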
Chain of Follistatin-related protein 3 (Homo sapiens) (O95633 whole entry, looked up): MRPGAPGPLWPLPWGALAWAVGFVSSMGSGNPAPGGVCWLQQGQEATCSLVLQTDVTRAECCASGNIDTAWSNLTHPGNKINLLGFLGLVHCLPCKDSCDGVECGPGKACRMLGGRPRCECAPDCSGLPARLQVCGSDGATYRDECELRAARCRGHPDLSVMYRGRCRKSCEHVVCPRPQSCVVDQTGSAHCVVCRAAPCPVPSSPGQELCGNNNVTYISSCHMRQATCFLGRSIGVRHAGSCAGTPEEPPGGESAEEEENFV

[9] = target: Dickkopf-related protein 1 (Homo sapiens) (UniProt O94907); assay: small molecules binding DKK1 protein – biochemical, small-molecule microarray, 635 nm fluorescence scan, primary screen (AID 1106); conditions: higher = more signal;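 note: score merges emission near 667 nm with signal to noise over three replicate slides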
Chain of Dickkopf-related protein 1 (Homo sapiens) (O94907 whole entry, looked up): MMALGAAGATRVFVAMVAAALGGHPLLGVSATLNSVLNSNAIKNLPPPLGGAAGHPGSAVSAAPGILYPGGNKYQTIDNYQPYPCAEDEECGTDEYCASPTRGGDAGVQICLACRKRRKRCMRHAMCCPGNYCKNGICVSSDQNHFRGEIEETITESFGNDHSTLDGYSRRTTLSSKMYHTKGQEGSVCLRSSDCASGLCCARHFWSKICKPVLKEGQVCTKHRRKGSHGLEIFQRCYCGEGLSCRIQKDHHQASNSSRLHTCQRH

[10] = tested on: Inhibin beta A chain (activin A); assay: small molecules binding activin A – biochemical, small-molecule microarray, 635 nm fluorescence scan, primary screen (AID 1107); conditions: INHBA, higher = more signal;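 note: mouse activin A protein probed at 4.33 µg/mL on printed slides; score merges bound-protein fluorescence near 667 nm with spot signal-to-noise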
[11] = tested on: Human papillomavirus type 1a protein E7 (residues 44-93); assay: small molecules binding HPV E7 44-93 – biochemical, small-molecule microarray, residues 44-93, 635 nm fluorescence, primary screen (AID 1108); conditions: fluorescence 635 nm, higher = more signal;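 note: E7 fragment applied at 1 µg/mL in TBST for 1 h at 4 C; score combines spot fluorescence with its signal to noise ratio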
[12] = hepatitis C replication reporter changes, two-sided – Huh7 cells, luciferase reporter, HCV replication inhibitor project, primary screen (AID 1109); conditions: Huh7 HCV replicon luciferase reporter, 48 h; higher = more signal;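 note: huh7 hepatoma cells harbouring a luciferase neomycin HCV replicon reporter; luciferase luminescence as measure of HCV replicon replication; test concentration not given here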
[13] = target: Left-right determination factor 2 (Homo sapiens) (UniProt O00292); assay: small molecules binding LEFTY2 protein – biochemical, small-molecule microarray, 635 nm fluorescence scan, primary screen (AID 1110); conditions: higher = more signal
Chain of Left-right determination factor 2 (Homo sapiens) (O00292 whole entry, looked up): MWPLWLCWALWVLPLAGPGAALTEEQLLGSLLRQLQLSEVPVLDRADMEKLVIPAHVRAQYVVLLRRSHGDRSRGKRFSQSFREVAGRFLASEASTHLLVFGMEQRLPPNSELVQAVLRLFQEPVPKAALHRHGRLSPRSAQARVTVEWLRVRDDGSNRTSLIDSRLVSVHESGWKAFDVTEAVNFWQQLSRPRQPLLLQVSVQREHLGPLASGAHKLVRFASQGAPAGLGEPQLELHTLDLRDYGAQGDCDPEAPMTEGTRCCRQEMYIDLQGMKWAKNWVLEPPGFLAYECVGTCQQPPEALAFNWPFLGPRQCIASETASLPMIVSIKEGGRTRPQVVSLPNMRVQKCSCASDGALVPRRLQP

[14] = target: Calmodulin-1 (Homo sapiens) (UniProt P0DP23); assay: small molecules binding calmodulin-1 with EGTA – biochemical, small-molecule microarray, Cy5-labelled CALM1, profiling panel (AID 1111); conditions: Cy5-CALM1 binding fluorescence, higher = more signal;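 note: labelled calmodulin applied in Tris saline Tween buffer holding calcium plus EGTA and DTT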
[15] = target: Calmodulin-1 (Homo sapiens) (UniProt P0DP23); assay: small molecules binding Ca-loaded calmodulin-1 – biochemical, small-molecule microarray, Cy5-labelled CALM1, plus calcium, artefact control for SMM control-protein annotation, profiling panel (AID 1112); conditions: Cy5-CALM1 binding fluorescence, higher = more signal;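 note: score merges spot fluorescence with signal to noise from triplicate slides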
[16] = probe aWnt5a binding to arrayed compounds – biochemical, biotinylated probe, 635/667 nm fluorescence, primary screen (AID 1113); conditions: small-molecule microarray, higher = more signal;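 note: score merges 667 nm fluorescence intensity with signal-to-noise per printed feature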
[17] = probe aShh binding to arrayed compounds – biochemical, biotinylated probe, 635/667 nm fluorescence, primary screen (AID 1114); conditions: small-molecule microarray, higher = more signal;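 note: probe is biotin-labelled aShh protein from a stem cell growth factor screen; measures binding of labelled protein to compounds printed on the slide; score merges feature fluorescence at 667 nm with signal-to-noise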
[18] = probe aNog binding to arrayed compounds – biochemical, biotinylated probe, 635/667 nm fluorescence, primary screen (AID 1115); conditions: small-molecule microarray, higher = more signal;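 note: probe is biotinylated aNog protein used at 0.15 µg/mL for 1 h at 4 C; z-score combines 667 nm fluorescence of each spot with its signal to noise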
[19] = target: Torsin-1A-interacting protein 1 (Homo sapiens) (UniProt Q5JTV8); assay: compound microarray binding of lysate hLAP1 – cell lysate, small-molecule microarray, COS7 lysate, 635/667 nm fluorescence, primary screen (AID 1116); conditions: 635 nm fluorescence, higher = more signal
Chain of Torsin-1A-interacting protein 1 (Homo sapiens) (Q5JTV8 whole entry, looked up): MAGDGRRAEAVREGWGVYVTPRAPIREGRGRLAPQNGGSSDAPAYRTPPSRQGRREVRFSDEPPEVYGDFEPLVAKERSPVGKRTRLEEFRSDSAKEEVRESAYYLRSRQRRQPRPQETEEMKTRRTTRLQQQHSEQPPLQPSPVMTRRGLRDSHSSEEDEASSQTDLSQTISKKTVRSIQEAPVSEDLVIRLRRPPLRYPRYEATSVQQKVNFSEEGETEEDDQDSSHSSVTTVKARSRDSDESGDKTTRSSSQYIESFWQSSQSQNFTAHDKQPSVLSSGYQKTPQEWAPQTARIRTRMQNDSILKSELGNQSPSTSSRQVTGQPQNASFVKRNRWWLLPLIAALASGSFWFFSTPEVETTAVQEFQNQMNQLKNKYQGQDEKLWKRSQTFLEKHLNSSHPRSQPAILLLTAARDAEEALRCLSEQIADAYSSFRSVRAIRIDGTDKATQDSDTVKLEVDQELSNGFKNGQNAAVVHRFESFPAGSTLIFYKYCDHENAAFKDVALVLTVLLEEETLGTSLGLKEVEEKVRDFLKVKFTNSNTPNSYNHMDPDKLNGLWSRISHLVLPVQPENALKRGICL

[20] = target: Alpha-bungarotoxin (Bungarus multicinctus) (UniProt P60615); assay: compounds binding labelled alpha-BTX control protein – biochemical, small-molecule microarray, Alexa647 label, 635/667 nm fluorescence, artefact control for SMM control protein annotation, profiling panel (AID 1117); conditions: alpha-BTX-A647 binding fluorescence, higher = more signal
Chain of Alpha-bungarotoxin (Bungarus multicinctus) (P60615 whole entry, looked up): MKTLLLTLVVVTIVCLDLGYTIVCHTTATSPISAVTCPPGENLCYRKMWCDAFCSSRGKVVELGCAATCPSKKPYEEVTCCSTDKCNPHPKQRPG

Row | Compound | composite z-score [1] | composite z-score [2] | composite z-score [3] | z-score [4] | composite z-score [5] | composite z-score [6] | composite z-score [7] | composite z-score [8] | composite z-score [9] | composite z-score [10] | composite z-score [11] | z-score [12] | composite z-score [13] | composite z-score [14] | composite z-score [15] | composite z-score [16] | composite z-score [17] | composite z-score [18] | composite z-score [19] | composite z-score [20]
1 | O=C1[C@H]2[C@H]3[C@H](O)[C@H](O)CC(=NOC[C@@H](O)COCc4ccco4)[C@H]3CC[C@H]2C(=O)N1c1ccc(F)cc1F | -0.295 | 0.0973 | -0.901 | -2.86 (inactive) | -0.921 | 0.0894 | -0.553 | -0.529 | -0.301 | -0.413 | -3.61 | -0.988 | 0.0845 | -1.3 | -1.07 | -0.282 | -0.504 | 1.39 | 0.346 | -0.59
2 | CCOC(=O)NN=C1C[C@@H](O)[C@@H](O)[C@@H]2[C@@H]3C(=O)N(c4cccc(Oc5ccccc5)c4)C(=O)[C@@H]3CC[C@H]12 | 0.424 | 0.104 | -0.566 | -0.652 (inactive) | 0.518 | 0.176 | 0.381 | 0.455 | 0.222 | 0.0233 | 0.731 | 0.011 | 0.404 | 0.141 | -0.141 | -0.205 | -0.388 | -0.304 | 0.129 | 0.675
3 | COCCNC(=O)OCC1CCCC2(CC(OC(=O)NCc3ccc4c(c3)OCO4)CC(CCC(=O)N[C@@H](C)C(=O)OC)O2)O1 (stereo not given in full) | 0.742 | -0.205 | -0.634 | 0.442 (inactive) | 0.696 | 0.953 | 0.696 | 1.31 | 0.518 | 0.0253 | 0.953 | -1.26 | 0.65 | 0.332 | -0.431 | -0.0819 | -0.0553 | -0.0645 | 0.376 | 0.804
4 | CC(C)=CCCC(C)=CCON=C1C[C@@H](O)[C@@H](O)[C@@H]2[C@@H]3C(=O)N(C[C@@H]4CCCO4)C(=O)[C@@H]3CC[C@H]12 | 0.346 | -0.257 | -0.762 | 0.91 (inactive) | 1.37 | 1.25 | 1.29 | 1.39 | 1.46 | 1 | 1.11 | -0.0626 | 0.957 | 0.0209 | 0.228 | -0.0783 | 0.0952 | -0.278 | 0.986 | 1.15
5 | CCN1C(=O)[C@H]2[C@H]3[C@H](O)[C@H](O)CC(=NNC(=O)OCc4ccc(OC)cc4)[C@@H]3CC[C@H]2C1=O | -0.492 | 1.08 | 0.765 | 0.564 (inactive) | -0.0766 | 0.269 | -0.0752 | 0.0539 | -0.808 | 0.242 | -0.246 | -0.193 | -0.0843 | -0.484 | -0.732 | -0.261 | 0.401 | -0.272 | -0.717 | 0.374
6 | O=C1OCCC=C1C(O)CCc1ccccc1 (stereo not given) | 0.11 | -0.344 | -0.293 | -0.278 (inactive) | 0.248 | 0.216 | 0.386 | 0.527 | 0.586 | 0.62 | -0.0602 | -0.364 | 0.791 | -0.818 | -0.679 | -0.0981 | -0.13 | 0.0229 | 0.128 | 0.642
